The values that follow come from paper PMC13494018.

B1: design_601_c3fd07b4-2f34-4ad8-bd4e-2749faf628eb_2023_dldesign_0_cycle1_af2pred (protein)
chain: MREEIIKAIKEAVKELKKLGKLAKEAKKKNPEIGKEAEKDAKKLQKELFEALSSENAVEKLKEVKEKTKKKIEEIKKKVEE
B2: design_601_c3fd07b4-2f34-4ad8-bd4e-2749faf628eb_1953_dldesign_0_cycle1_af2pred (protein)
chain: AVAAKAQAALDRTAALREKHPEAKEYLDKAEEEAKKALADPANAAEYLKKAANYLQEAYQEASEYEFKKK
B3: design_601_c3fd07b4-2f34-4ad8-bd4e-2749faf628eb_503_dldesign_0_cycle1_af2pred (protein)
chain: AEKAIGNAHAYKNILKSEAEWSKKLPLEERKKRLKELVEEIAKIAAEAGEEVAEKFRKEAEAFAEEALKKQEEE
B4: design_601_c3fd07b4-2f34-4ad8-bd4e-2749faf628eb_190_dldesign_0_cycle1_af2pred (protein)
chain: SMEGQELKDKAVDALGDAHLLKIKGKEIDPEIVKIAEKAEEAAKKALKLIKEGNLEEAKEELEKAEELVKKAKELLKKKE
B5: design_601_c3fd07b4-2f34-4ad8-bd4e-2749faf628eb_72_dldesign_0_cycle1_af2pred (protein)
chain: AAAAAAKKAEADATQLDLIAKSTEAIKDKVSPETVADVFAPAAAAYEKAAKLWSGNPAKAAEFKAKAKEMKAKYEKAKKEAE
B6: design_601_c3fd07b4-2f34-4ad8-bd4e-2749faf628eb_419_dldesign_0_cycle1_af2pred (protein)
chain: GKEELLKKAKKAMEETKKAIKEGKKLIKEGASKEELEKAAEELRKKAKEVRELGKELPELKPEAAKVAQEAYETAAELDVEAKKK
B7: design_602_0a1f3d3d-7d26-454b-9b34-ebe8ef9bc7d4_95_dldesign_0_cycle1_af2pred (protein)
chain: MEELAKKAEEVVEESGEALAKAPREKWPEISELRHESLRALREAGENPETREEHLKEGEKYLEEAKKLAEKGAKE
B8: design_601_c3fd07b4-2f34-4ad8-bd4e-2749faf628eb_2331_dldesign_0_cycle1_af2pred (protein)
chain: HMEEEAYKAKVEKAKAAMKEAADKLVSDPEAAKKQITQIAKDTAKELIATGTPAGKAAAQDALAEATAAKTELDKKAK
B9: design_601_c3fd07b4-2f34-4ad8-bd4e-2749faf628eb_587_dldesign_0_cycle1_af2pred (protein)
chain: NEEKAKTALSEGNAYYRMALDAVKIGVKKEDVLALIDEAEKYFEKAAELYKDNPEKAKKIKELGKEKTEEARKALEEA
B10: design_601_c3fd07b4-2f34-4ad8-bd4e-2749faf628eb_83_dldesign_0_cycle1_af2pred (protein)
chain: NEEAKKAYEKAKKVIEKVLKLAKENPELAEAEEQAKKALEKAEEGLKKGDVGLTESALTRAEHLLEVAEAKIAA
B11: design_601_c3fd07b4-2f34-4ad8-bd4e-2749faf628eb_257_dldesign_0_cycle1_af2pred (protein)
chain: VELAKEMKKLIAEAARAAKEDPKKAAKLLKEAAKKAKEIGEIAEPAAKLLEEAAKLLEEGPEKAPEAATLLSEARAEANYVIKSLEL
B12: design_601_c3fd07b4-2f34-4ad8-bd4e-2749faf628eb_1497_dldesign_0_cycle1_af2pred (protein)
chain: SMEEEEQRRRAIEELKRLMELADKSPSEIAKATREAVAATPLYAERIRKVGTAMMFNPEEGKKLAEEAIKELE
B13: design_601_c3fd07b4-2f34-4ad8-bd4e-2749faf628eb_648_dldesign_0_cycle1_af2pred (protein)
chain: GTEEALERVRRGAERARRLLDEARKYGADKEKVDALTKEADEALAAAEENPEKAPEYLKRIAEISAEAAELRAEAFAKK
B14: design_601_c3fd07b4-2f34-4ad8-bd4e-2749faf628eb_731_dldesign_0_cycle1_af2pred (protein)
chain: AEAKKELTEEVFEALEYRNEIERKDPELGKKARELLRKAFEEGRKLIKADPEEGTKKAAEIVKKVREEIKKLAE
B15: design_601_c3fd07b4-2f34-4ad8-bd4e-2749faf628eb_475_dldesign_0_cycle1_af2pred (protein)
chain: DEFTEKAKEFAEEVKKKSKELVAKAEAGDAETAKEKRKEAVKLLSEAFSLSVKAKKESKEAYEYMKEAEEIASDAVIKISEIEKKKAA
B16: design_602_0a1f3d3d-7d26-454b-9b34-ebe8ef9bc7d4_149_dldesign_0_cycle1_af2pred (protein)
chain: VVEKALKEMEKYIEKAKEEAIKINPKAKEYIEKRAKRIREEAKKGAEEAKKLYKEDPEKGKEKAKEALKKTKGLAESLIEHAKFSAK
B17: design_601_c3fd07b4-2f34-4ad8-bd4e-2749faf628eb_2200_dldesign_0_cycle1_af2pred (protein)
chain: SSEYSKKLAEDLKTFVKNIRDIAKESGDPAVVEQAKAVMAAFVTSEEAGVAAAKKLEAYTKETTNPALAAKAATAYDALKNIADG
B18: design_601_c3fd07b4-2f34-4ad8-bd4e-2749faf628eb_461_dldesign_0_cycle1_af2pred (protein)
chain: SAEEEAKKLLEEVKKAMSAANFAMAEDLEEGEKAWEEAKKKAKELLEKAEKLNKEEAKKVKEAVEKGEKTYKRIKKDHEEAEKRAKER
B19: design_601_c3fd07b4-2f34-4ad8-bd4e-2749faf628eb_1122_dldesign_0_cycle1_af2pred (protein)
chain: MEEEKIRKRQAELLKEEAEKEMAAAKASTDAAEAANLGLFARQLYRSAAKIDKENKEEYLKLAEKAEEETKAIVAAKKAA
B20: design_602_0a1f3d3d-7d26-454b-9b34-ebe8ef9bc7d4_127_dldesign_0_cycle1_af2pred (protein)
chain: AEEERRKALAKKRAERAKALAVEAKKEGNEEAAKYYEKAAELYAKAAEAPPEERGKLVDEAVEYYGEGELEKIKFK
B21: design_601_c3fd07b4-2f34-4ad8-bd4e-2749faf628eb_2458_dldesign_0_cycle1_af2pred (protein)
chain: MEKAKEEALKLIKELLEATKLPKGKASQIALELAAEADWLAKKSSPEAAELFNALAEAARAVVKDKEKGKELAKKVKEKVEK
B22: design_602_0a1f3d3d-7d26-454b-9b34-ebe8ef9bc7d4_204_dldesign_0_cycle1_af2pred (protein)
chain: SEEEKKKELLEKTEENKKYLEELRKKYEADPSYKVEAATAEAGVKAAEEAKGENFEEAAEKAQKAYNTFKRMEEAEEEAKKRA
B23: design_602_0a1f3d3d-7d26-454b-9b34-ebe8ef9bc7d4_194_dldesign_0_cycle1_af2pred (protein)
chain: AVEAAIEALEELAKKAPPELAEYLKRTAEAAKKAGEKVLRYAVRAAAYATIALEGSPEVAAEAIKKAKEQAEKAEKIAKE
B24: design_601_c3fd07b4-2f34-4ad8-bd4e-2749faf628eb_1485_dldesign_0_cycle1_af2pred (protein)
chain: GYKERAKKEIEEAKKNLEKAKADPSTAVSLLTDAIAHANAAKSLAEKLEKTDPETGKELIEEAKEIREEAKKVLAERNAA
B25: design_601_c3fd07b4-2f34-4ad8-bd4e-2749faf628eb_334_dldesign_0_cycle1_af2pred (protein)
chain: DPASEEAKKLADKMRTAQRLFKQAGLALKEGKRDVDAVAEGYALAKEADPEFAEALEEALKKSVGEEKGTALIEEAKALAKAKAAA
B26: design_601_c3fd07b4-2f34-4ad8-bd4e-2749faf628eb_2221_dldesign_0_cycle1_af2pred (protein)
chain: GAAEEAKKALKEAKERIEKVATPETKEFHEKLKEEMEKKVKELMAGDPVEGAKAAAKAAAAYAQEAYEASAEARAKEIIKK
B27: design_601_c3fd07b4-2f34-4ad8-bd4e-2749faf628eb_592_dldesign_0_cycle1_af2pred (protein)
chain: SSADILREYRRALQEATKAAAAADPANKEEILKEGAKAREEVVDAFSESDELGKKTAEEQLAKIKARKKAAE
B28: design_601_c3fd07b4-2f34-4ad8-bd4e-2749faf628eb_2283_dldesign_0_cycle1_af2pred (protein)
chain: AAAEDEAKRALAKKKAEEAKKLAKEAVEGNAEKAEKAAKELEKILKELRALGKAASPAAKAALTAAAHTAAEAYAEAYSAAVVKKEKE
B29: design_602_0a1f3d3d-7d26-454b-9b34-ebe8ef9bc7d4_19_dldesign_0_cycle1_af2pred (protein)
chain: MEEEEELKKKKEELLKLKKKLEEAYDIAAELAAKNPEYLDEVLEKYREGLRYLKLGGENPENYEEYYEKAKEKLKEIEEIAKKLK
B30: design_601_c3fd07b4-2f34-4ad8-bd4e-2749faf628eb_1955_dldesign_0_cycle1_af2pred (protein)
chain: MEQEKKDEELLKKVKELGKEATEKSLEDPEKAKEYRKKLIEEAKKAAAEASPEYAKKIAEEAQKAQEEITEAQVEGEKKKK
B31: design_601_c3fd07b4-2f34-4ad8-bd4e-2749faf628eb_1384_dldesign_0_cycle1_af2pred (protein)
chain: SKIELLKKAAEYVEEAAKLAKEGGRVSDVIKLLQKAYELAKKAGDEETAKLIKEAAFAVPDPEKAYKLLKEAAERLKEKAKKLE
B32: design_601_c3fd07b4-2f34-4ad8-bd4e-2749faf628eb_877_dldesign_0_cycle1_af2pred (protein)
chain: NEKAKEALKENKEAAELARKLAKEGIAPEEAARLAQKLQETAAVMKMADKVPKETLEEAIKEGKKAAEEVKKLAKA
B33: design_601_c3fd07b4-2f34-4ad8-bd4e-2749faf628eb_352_dldesign_0_cycle1_af2pred (protein)
chain: AKEDQEASSEMMRYLTKAGKLAKEIGEEEYEKALKEREKVLELSVEDPKKGLEAAKEVLKEYEEKYKKAEEEKKA
B34: design_601_c3fd07b4-2f34-4ad8-bd4e-2749faf628eb_1863_dldesign_0_cycle1_af2pred (protein)
chain: SEYEKELAKAEAFVKEALKKSKEEFIAETKKLFEEGSPVYQSALMRALTKAAKEYKDDPEKQKKALDARDTIVD
B35: design_601_c3fd07b4-2f34-4ad8-bd4e-2749faf628eb_1838_dldesign_0_cycle1_af2pred (protein)
chain: SMAEEILKEFLELAKVMAEDPEKGAKLFAEKVKELDPSIYPFAEAAAKKAAEEGAPLEELERAARAFANVVTT
B36: design_601_c3fd07b4-2f34-4ad8-bd4e-2749faf628eb_821_dldesign_0_cycle1_af2pred (protein)
chain: EAAAAAAAGEEARRLTRKRLERAEEAEKTKSPLQAANAWLAASEFARHAAEALAKNYPSATETIAELRALAEEAEAKAKELL
B37: design_601_c3fd07b4-2f34-4ad8-bd4e-2749faf628eb_2299_dldesign_0_cycle1_af2pred (protein)
chain: MEAKEKAEKAIKRAKEIGEKLIKKVAFNPEAAEKVKKLTEEAIEAIKKDPEEGIKKGAEILQKAREYAAEVLAKN
B38: design_601_c3fd07b4-2f34-4ad8-bd4e-2749faf628eb_1417_dldesign_0_cycle1_af2pred (protein)
chain: EEEKLKEAAKRLHEAREKTNEAEQKLKLEGKKNAEELKKELEAAAKVAKAVAEEVKANPEYAKIAETLAKRAEKAAQEA

This test deals with VTCN1, Q7Z7D3.
Chain of VTCN1, Q7Z7D3 (Q7Z7D3 whole entry): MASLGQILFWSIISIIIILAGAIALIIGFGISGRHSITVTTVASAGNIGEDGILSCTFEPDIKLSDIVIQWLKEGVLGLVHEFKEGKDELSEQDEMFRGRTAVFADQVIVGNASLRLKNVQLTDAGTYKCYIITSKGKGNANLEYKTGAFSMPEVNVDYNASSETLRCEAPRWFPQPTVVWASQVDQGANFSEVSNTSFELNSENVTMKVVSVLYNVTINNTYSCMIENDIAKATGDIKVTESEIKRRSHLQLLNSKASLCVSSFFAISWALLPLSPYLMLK
B1: the “binding in a display sort” value was “not found (inactive)”.

Consider B2, for which the “binding in a display sort” value was “not found (inactive)”.

Regarding B3, the “binding in a display sort” value was “not found (inactive)”.

As for B4, the “binding in a display sort” value was “not found (inactive)”.

Turning to B5, the “binding in a display sort” value is “not found (inactive)”.

In the case of B6, the “binding in a display sort” value was “not found (inactive)”.

On to B7, for which the “binding in a display sort” value is “not found (inactive)”.

In the case of B8, the “binding in a display sort” value was “not found (inactive)”.

As to B9, the “binding in a display sort” value is “not found (inactive)”.

In the case of B10, the “binding in a display sort” value was “not found (inactive)”.

B11: the “binding in a display sort” value is “not found (inactive)”.

Regarding B12, the “binding in a display sort” value was “binds (active)”.

As to B13, the “binding in a display sort” value was “not found (inactive)”.

Turning to B14, the “binding in a display sort” value was “not found (inactive)”.

As for B15, the “binding in a display sort” value is “not found (inactive)”.

As to B16, the “binding in a display sort” value is “not found (inactive)”.

Turning to B17, the “binding in a display sort” value was “not found (inactive)”.

For the molecule B18, the “binding in a display sort” value was “not found (inactive)”.

Turning to B19, the “binding in a display sort” value was “not found (inactive)”.

B20: the “binding in a display sort” value is “not found (inactive)”.

On to B21, for which the “binding in a display sort” value was “not found (inactive)”.

With B22, the “binding in a display sort” value was “not found (inactive)”.

Consider B23, for which the “binding in a display sort” value is “not found (inactive)”.

Consider B24, for which the “binding in a display sort” value is “not found (inactive)”.

B25: the “binding in a display sort” value was “not found (inactive)”.

As to B26, the “binding in a display sort” value is “not found (inactive)”.

As to B27, the “binding in a display sort” value was “not found (inactive)”.

For the molecule B28, the “binding in a display sort” value was “not found (inactive)”.

As for B29, the “binding in a display sort” value is “not found (inactive)”.

For B30, the “binding in a display sort” value was “not found (inactive)”.

B31: the “binding in a display sort” value was “not found (inactive)”.

On to B32, for which the “binding in a display sort” value was “not found (inactive)”.

With B33, the “binding in a display sort” value was “not found (inactive)”.

On to B34, for which the “binding in a display sort” value is “not found (inactive)”.

For B35, the “binding in a display sort” value was “not found (inactive)”.

Take B36: the “binding in a display sort” value is “not found (inactive)”.

As for B37, the “binding in a display sort” value is “not found (inactive)”.

For the molecule B38, the “binding in a display sort” value was “not found (inactive)”.
